Measured values: PubChem BioAssay (NCI)
About 83,000 compounds went through this panel and 20% of them were active in at least one assay; those are over-represented in the sample as a whole.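 Single-concentration screen, 48 h exposure, 96-well plates. Endpoint: percent growth. Below 10 = active.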 Active and inactive are the calls of the source.

The compounds below were run on HL-60(TB) leukemia (assay: NCI-60 one-dose screen, 48 h (100 = growth as untreated, 0 = no growth, -100 = all killed)). Settings: 10 µM unless noted.

Structure (SMILES) | growth
O=C1CCCC=CC[C@H]2C=C(Cl)C(=O)C2=CC[C@H](CCCCC(F)(F)F)OC(=O)CCCC=CC[C@H]2C=C(Cl)C(=O)C2=CC[C@H](CCCCC(F)(F)F)OC(=O)CCCC=CC[C@H]2C=C(Cl)C(=O)C2=CC[C@H](CCCCC(F)(F)F)O1 | 27.6% [6.25 µM] (inactive)
CC(C)(C)CC(C)(C)NCc1cc(C(C)(C)C)cc(CNC(C)(C)CC(C)(C)C)c1O | -33.8% (active)
COC1(OC)C2(Cl)C(Cl)=C(Cl)C1(Cl)C1COCC12 (configuration not stated) | 82.9% (inactive)
O=S(=O)(O)c1ccc(O)c(C2CCCCC2)c1 | 131% (inactive)
O=C/C=C/c1ccc([N+](=O)[O-])cc1Cl | 82.6% (inactive)
C/C(=C(\c1ccc(OCCN2CCCCCC2)cc1)c1ccc(OC(=O)c2ccccc2)cc1)c1ccc(Cl)cc1 | 13.8% (inactive)
COc1cc(/C=C/C(=O)c2ccc(Oc3ncnc4ccccc34)cc2)cc(OC)c1OC | 54.3% (inactive)
CCOC(=O)c1nn(-c2ccc(S(N)(=O)=O)cc2)c2nc(C)cc(=O)n12 | 101% (inactive)
O=C(Nc1cccc(-n2cc(-c3ccncc3)c(-c3cc(O)cc(Cl)c3)n2)c1)c1cc(C(F)(F)F)cc(C(F)(F)F)c1 | 21.4% (inactive)
O=C1/C(=C\c2coc3ccccc3c2=O)c2ccccc2N1c1c(Cl)cccc1Cl | 33.8% (inactive)
C/C=C(\C)C(=O)N[C@H]1C(O)C[C@]2(C)C3CC[C@@]4(C)C(CC[C@@H]4C(C)N(C)C)C3CCC2C1O (some centres not stated) | 5.7% (active)
COc1cc2oc(-c3cccc(NC(=O)c4ccc5c(c4)OCO5)c3)cc(=O)c2c(OC)c1OC | 34.6% (inactive)
Brc1cccc(-c2cc(-c3ccc4c(c3)OCCCO4)[nH]n2)c1 | 47.7% [25 µM] (inactive)
Oc1c(C(Nc2ccccc2)c2ccccc2)ccc2cccnc12 (configuration not stated) | 15.7% (inactive)
N/C(=N\c1nc2ccccc2s1)NC(=O)Nc1cccc(Cl)c1 | 3.43% (active)
COc1c(Cl)cc(Cl)cc1Cl | 98.7% (inactive)
Cc1ccc(NC(=O)NC2CCCCC2)cc1 | 63.1% (inactive)
COc1cc(/C=N/NC(=O)c2ccc(C(F)(F)F)nc2Nc2cc(Cl)ccc2C)cc(OC)c1OC | 107% (inactive)
Cc1cc(C(O)(c2ccc(Nc3ccccc3)cc2)c2ccc(Nc3ccc(S(=O)(=O)O)cc3)cc2)ccc1N (configuration not stated) | -7.9% (active)

Structure (SMILES) | growth
O=C(CSc1nc2ccccc2c(=O)n1-c1ccccc1)Nc1ccc(C(=O)/C=C/c2ccc(Cl)cc2)cc1 | 99% (inactive)
COC(=O)C1=CCC(n2cnc3c(N)ncnc32)O1 (configuration not stated) | 94% (inactive)
OCc1ccccc1F | 135% (inactive)
O=C1NC(=O)C(c2ccccc2)O1 (configuration not stated) | 99.5% (inactive)
Cc1cc(NCCCCNc2ccnc3cc(Cl)ccc23)nc(Nc2ccc(C(=O)N3CCCCC3)cc2)n1 | -59.3% (active)
Cc1cccc(-n2c(C)nc3ccc(N4CCCNC4=O)cc3c2=O)c1 | 109% (inactive)
CC(C)(C)NC(=O)C(OC(=O)c1cccc(Cl)c1)c1ccc(Cl)cc1 (configuration not stated) | 103% (inactive)
Nc1nc2c(s1)CCc1c-2c(Br)n(Cc2ccccc2)c1Br | 51.6% (inactive)
O=C(O)/C=C/c1ccc2c(c1)CCC2 | 110% (inactive)
O=C1/C(=C\c2cn(C(=O)c3ccc(Cl)cc3)c3ccccc23)c2ccccc2N1C(=O)c1ccc(Cl)cc1 | 54.2% (inactive)
CC(C)C1=NOC(=O)C1=Cc1cn(-c2ccccc2)nc1-c1cccc([N+](=O)[O-])c1 | -4.77% (active)
COc1ccc(NS(=O)(=O)c2ccc(C)cc2)c([N+](=O)[O-])c1 | 90.7% (inactive)
CC(C)CSc1nc(N)nc2c1ncn2C1OC(CO)C(O)C1O (configuration not stated) | 113% (inactive)
COc1cc(-c2nn(-c3ccc(NC(=O)Nc4ccc(Cl)c(C(F)(F)F)c4)cc3)cc2-c2ccncc2)ccc1Cl | 1.53% (active)
O=[N+]([O-])c1ccc(C=C2C(Cl)=C(Cl)C(Cl)=C2Cl)cc1 | 34.2% (inactive)
CCC(C)(C)c1ccc(OCCCCCCN2CCNCC2)cc1 | -17.4% (active)
CNC(=O)NCC1OC(n2cnc3c(NC(=O)Nc4ccccc4)ncnc32)C2OC(C)(C)OC12 (configuration not stated) | 83.9% (inactive)
COc1ccc(C(=O)OC2C(OC3C(O)COC(O[C@H]4C[C@H]5[C@@H]6CC=C7C[C@@H](O)CC[C@]7(C)[C@H]6CC[C@]5(C)[C@H]4[C@H](C)C(=O)CCC(C)C)C3OC(=O)C(C)C)OCC(O)C2O)cc1 (some centres not stated) | -17% (active)
